PubChem BioAssay (Tox21)
Where “and” joins values, the source holds several entries; their conditions need not be identical. Equal values may be shown once. Inconclusive results are not listed. Calls of active or inactive are those of the source. Unless noted, calls follow the shape of the dose curve; as a rule, active = well fitted curve in the direction sought with a large enough effect in the repeat runs; inconclusive = weak or mixed curves; inactive = no such curve, though single readings can be large; an effect the other way counts as inactive or inconclusive.

How the values were obtained:
[1] = qHTS assay to identify small molecule agonists of the sonic hedgehog signaling (Shh) pathway (AID 1259368; calls by dose curve;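 also: NIH/3T3-derived 3T3Gli1-Luc cells carrying a stable Gli1-driven firefly luciferase reporter; series mostly up to about 92 µM; nearly all actives have a fitted effect of over 15% in size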)
Summary of the method: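 Stable NIH/3T3 Gli1-Luc reporter clone; 24 hr cpd exposure after a 4 hr settling period; luminescence endpoint.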

[2] = qHTS assay to identify small molecule antagonists of the sonic hedgehog signaling (Shh) pathway (AID 1259369; calls by dose curve; also: nearly all actives have a fitted effect of over 45% in size; also: potency is read from the fitted curve at half-maximal effect)
Summary of the method: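 Gli1 transcriptional reporter (firefly Luc) in NIH/3T3 background, conditioned-medium activated. 24hr exposure, luminescence endpoint.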

[3] = qHTS assay to identify small molecule agonists of the androgen receptor (AR) signaling pathway in the presence of an antagonist - cell viability counter screen (AID 1259379);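 also: MDA-kb2 human breast cancer cells carrying an MMTV luciferase reporter; series mostly up to about 92 µM; nearly all actives have a fitted effect of over 25% in size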
Summary of the method: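 Counter screen for cell viability run in parallel with the AR agonist-mode luciferase assay. MDA-kb2 cells were co-treated with nilutamide (3.0uM final) and compounds, then incubated 16 hr at 37C, and CellTiter-Fluor fluorescence was measured.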

[4] = qHTS assay to identify small molecule agonists of the estrogen receptor beta (ER-beta) signaling pathway - cell viability counter screen (AID 1259380); also: nearly all actives have a fitted effect of over 30% in size; also: potency is read from the fitted curve at half-maximal effect
Summary of the method: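 In this qHTS counter screen, HEK293T cells carrying an ER-beta/UAS beta-lactamase reporter, grown in 2% charcoal-stripped FBS, received compound for 16 hr; ATP-based CellTiter-Glo luminescence was then read after 30 min at room temperature.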

[5] = qHTS assay to identify small molecule antagonists of the estrogen receptor beta (ER-beta) signaling pathway - cell viability counter screen (AID 1259382); also: nearly all actives have a fitted effect of over 55% in size; also: potency is read from the fitted curve at half-maximal effect; as to activity change, negative = cytotoxicity: series mostly up to about 92 µM
Summary of the method: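 HEK293T ER-beta-UAS-bla, 2% charcoal-stripped FBS; compounds + 1nM E2 16 hr 37C; CellTiter-Glo luminescence, 30 min RT.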

[6] = target: Estrogen receptor (Homo sapiens) (UniProt P03372); assay: qHTS assay to identify small molecule agonists of the estrogen receptor alpha (ER-alpha) signaling pathway in the presence of an antagonist (AID 1259383; calls by dose curve; also: top concentration of the series differs between compounds; nearly all actives have a fitted effect of over 15% in size)
Chain of Estrogen receptor (Homo sapiens) (P03372 whole entry, looked up): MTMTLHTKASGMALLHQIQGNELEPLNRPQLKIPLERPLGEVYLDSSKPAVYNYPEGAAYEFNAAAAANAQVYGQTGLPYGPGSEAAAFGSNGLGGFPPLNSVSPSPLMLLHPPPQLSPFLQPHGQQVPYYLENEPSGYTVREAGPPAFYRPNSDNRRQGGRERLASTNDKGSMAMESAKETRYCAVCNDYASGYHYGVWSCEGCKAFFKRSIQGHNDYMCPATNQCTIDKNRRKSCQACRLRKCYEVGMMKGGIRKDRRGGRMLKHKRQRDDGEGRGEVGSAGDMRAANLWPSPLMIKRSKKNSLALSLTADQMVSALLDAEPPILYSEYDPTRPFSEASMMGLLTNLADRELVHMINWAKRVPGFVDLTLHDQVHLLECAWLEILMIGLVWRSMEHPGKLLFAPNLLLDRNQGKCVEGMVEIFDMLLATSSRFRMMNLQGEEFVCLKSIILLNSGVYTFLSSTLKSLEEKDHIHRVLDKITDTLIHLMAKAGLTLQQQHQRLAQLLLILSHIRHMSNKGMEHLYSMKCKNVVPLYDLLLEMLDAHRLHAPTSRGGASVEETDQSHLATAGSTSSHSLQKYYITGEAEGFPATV
Summary of the method: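 ER-alpha agonism measured under antagonist challenge: 10.0nM ICI-182,780 (final) plus compound, 15 concentrations, 22hr, VM7Luc4E2 ERE-luciferase cells. Read by luminescence.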

[7] = qHTS assay to identify small molecule agonists or antagonists of the thyroid stimulating hormone receptor (TSHR) signaling pathway - wild type cell line counter screen (AID 1259384; calls by dose curve)
Summary of the method: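 Wild-type HEK293 cells were plated 18 h at 37 C/5% CO2, pin-dosed with compound plus Ro20-1724 medium, held 30 min at room temperature, then given cAMP-d2 and anti-cAMP-cryptate; fluorescence was read after 1 h. Fifteen concentrations, triplicate.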

[8] = target: Thyrotropin receptor (Homo sapiens) (UniProt P16473); assay: qHTS assay to identify small molecule antagonists of the thyroid stimulating hormone receptor (TSHR) signaling pathway (AID 1259385; calls by dose curve; also: nearly all actives have a fitted effect of over 20% in size; also: potency is read from the fitted curve at half-maximal effect)
Chain of Thyrotropin receptor (Homo sapiens) (P16473 whole entry, looked up): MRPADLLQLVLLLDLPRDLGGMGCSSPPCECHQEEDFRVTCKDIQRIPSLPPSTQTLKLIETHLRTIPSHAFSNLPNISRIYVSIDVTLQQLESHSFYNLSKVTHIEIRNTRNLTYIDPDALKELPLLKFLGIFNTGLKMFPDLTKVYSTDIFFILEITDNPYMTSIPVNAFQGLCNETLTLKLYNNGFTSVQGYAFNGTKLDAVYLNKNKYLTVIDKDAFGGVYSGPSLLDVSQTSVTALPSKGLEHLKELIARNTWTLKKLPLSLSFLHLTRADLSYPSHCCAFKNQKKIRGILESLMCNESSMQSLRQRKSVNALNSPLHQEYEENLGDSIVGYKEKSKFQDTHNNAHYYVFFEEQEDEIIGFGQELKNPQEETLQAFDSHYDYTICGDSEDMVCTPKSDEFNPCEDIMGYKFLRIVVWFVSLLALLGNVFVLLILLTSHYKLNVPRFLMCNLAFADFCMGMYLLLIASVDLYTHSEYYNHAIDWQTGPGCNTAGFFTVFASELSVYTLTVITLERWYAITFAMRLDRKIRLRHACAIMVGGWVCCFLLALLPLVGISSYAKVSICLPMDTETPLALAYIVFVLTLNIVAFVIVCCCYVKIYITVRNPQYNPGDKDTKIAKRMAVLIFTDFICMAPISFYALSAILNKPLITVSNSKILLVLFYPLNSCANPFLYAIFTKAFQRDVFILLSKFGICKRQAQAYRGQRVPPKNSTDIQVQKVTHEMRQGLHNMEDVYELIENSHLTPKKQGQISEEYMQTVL
Summary of the method: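 TSHR-HEK293 cells were plated and held 18 h at 37C/5% CO2, then given compound plus Ro20-1724 and stimulated with TSH at 1.5 ng/mL final. After 30 min at room temperature, cAMP was detected with cAMP-d2/anti-cAMP-cryptate (1 h) by fluorescence.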

[9] = target: Progesterone receptor (Homo sapiens) (UniProt P06401); assay: qHTS assay to identify small molecule agonists of the progesterone receptor (PR) signaling pathway (AID 1346784; calls by dose curve; also: nearly all actives have a fitted effect of over 30% in size)
Chain of Progesterone receptor (Homo sapiens) (P06401 whole entry, looked up): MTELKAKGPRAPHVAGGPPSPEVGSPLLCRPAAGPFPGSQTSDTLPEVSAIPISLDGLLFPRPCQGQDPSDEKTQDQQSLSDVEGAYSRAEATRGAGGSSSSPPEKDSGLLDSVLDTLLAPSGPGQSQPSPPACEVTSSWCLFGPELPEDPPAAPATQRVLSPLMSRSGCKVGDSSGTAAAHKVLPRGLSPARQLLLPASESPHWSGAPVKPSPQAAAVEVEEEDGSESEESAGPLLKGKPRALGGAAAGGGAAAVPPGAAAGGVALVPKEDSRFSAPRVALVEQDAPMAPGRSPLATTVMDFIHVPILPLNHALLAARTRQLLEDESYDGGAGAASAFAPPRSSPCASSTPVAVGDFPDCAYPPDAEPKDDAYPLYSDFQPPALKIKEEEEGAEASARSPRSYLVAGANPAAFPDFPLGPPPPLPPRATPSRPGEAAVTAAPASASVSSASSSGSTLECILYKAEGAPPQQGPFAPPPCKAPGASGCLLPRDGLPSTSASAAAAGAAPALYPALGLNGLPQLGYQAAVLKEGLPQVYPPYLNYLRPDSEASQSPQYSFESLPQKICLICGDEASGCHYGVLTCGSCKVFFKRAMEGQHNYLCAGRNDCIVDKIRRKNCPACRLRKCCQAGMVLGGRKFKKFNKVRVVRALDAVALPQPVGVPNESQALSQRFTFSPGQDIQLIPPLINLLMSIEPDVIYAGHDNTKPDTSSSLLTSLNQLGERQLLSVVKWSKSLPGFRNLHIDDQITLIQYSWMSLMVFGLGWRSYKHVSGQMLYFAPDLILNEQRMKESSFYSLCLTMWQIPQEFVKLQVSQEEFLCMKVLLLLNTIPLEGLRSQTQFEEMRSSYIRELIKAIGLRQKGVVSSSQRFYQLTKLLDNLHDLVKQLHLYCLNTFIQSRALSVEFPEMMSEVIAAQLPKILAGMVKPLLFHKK
Summary of the method: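 Seed PR-UAS-bla HEK 293T cells (2% charcoal-stripped FBS), incubate 6 hr at 37C; add compounds in DMSO, 16 hr at 37C; add LiveBLAzer B/G substrate, 2 hr RT; read fluorescence intensity.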

[10] = target: Progesterone receptor (Homo sapiens) (UniProt P06401); assay: qHTS assay to identify small molecule antagonists of the progesterone receptor (PR) signaling pathway (AID 1346795; active = well fitted inhibition curve with a large enough effect in the signal ratio in the repeat runs, not every such curve was filed as active; the % refers to the signal ratio; also: potency is read from the fitted curve at half-maximal effect)
Summary of the method: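 Screening used a GripTite HEK293T line with PR-responsive UAS-beta-lactamase. Cells were challenged with compound in the presence of 1 nM R5020 final for 16 hr at 37C; B/G FRET substrate, 2 hr room temperature, fluorescence.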

[11] = qHTS assay to identify small molecule antagonists of the progesterone receptor (PR) signaling pathway - cell viability counter screen (AID 1346798); also: nearly all actives have a fitted effect of over 50% in size; also: potency is read from the fitted curve at half-maximal effect; as to activity change, negative = cytotoxicity: series mostly up to about 92 µM
Summary of the method: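 Measures cytotoxicity in parallel with the PR antagonist reporter read: HEK293T PR-UAS-bla cells get compound and R5020 for 16 hr, and remaining viable cells are quantified by CellTiter-Glo luminescence.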

[12] = qHTS assay to identify small molecule antagonists of the TGF-beta/Smad signaling pathway - cell viability counter screen (AID 1346824); also: nearly all actives have a fitted effect of over 50% in size
Summary of the method: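 SBE-bla HEK 293T cells were plated overnight at 37 C, then given compounds in DMSO plus TGF-beta1 (added as 0.25 ng/mL solution) for 5 hr. After the bla read, CellTiter-Glo was added to the same wells and luminescence read after 30 min at room temperature.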

[13] = qHTS assay to identify small molecule agonists of the TGF-beta/Smad signaling pathway - cell viability counter screen (AID 1346829); also: top concentration of the series differs between compounds; nearly all actives have a fitted effect of over 45% in size
Summary of the method: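 Here the cytotoxicity of library compounds is measured in SBE-bla HEK 293T cells treated for 5 hr, using CellTiter-Glo added to wells already read for the beta-lactamase reporter.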

[14] = qHTS assay to identify small molecule agonists of the TGF-beta/Smad signaling pathway (AID 1346859; active = well fitted activation curve with a large enough effect in the signal ratio in the repeat runs, not every such curve was filed as active; the % refers to the signal ratio; also: series mostly up to about 77 µM)
Summary of the method: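 Beta-lactamase reporter activity downstream of Smad binding elements was measured in stably transfected HEK 293T cells; compounds were incubated for 5 hr, substrate for 2 hr at room temperature.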

[15] = target: Thyrotropin-releasing hormone receptor (Homo sapiens) (UniProt P34981); assay: qHTS assay to identify small molecule antagonists of the thyrotropin-releasing hormone receptor (TRHR) signaling pathway (AID 1346877; active = well fitted inhibition curve with a large enough effect in the repeat runs, not every such curve was filed as active; also: series mostly up to about 51 µM)
Chain of Thyrotropin-releasing hormone receptor (Homo sapiens) (P34981 whole entry, looked up): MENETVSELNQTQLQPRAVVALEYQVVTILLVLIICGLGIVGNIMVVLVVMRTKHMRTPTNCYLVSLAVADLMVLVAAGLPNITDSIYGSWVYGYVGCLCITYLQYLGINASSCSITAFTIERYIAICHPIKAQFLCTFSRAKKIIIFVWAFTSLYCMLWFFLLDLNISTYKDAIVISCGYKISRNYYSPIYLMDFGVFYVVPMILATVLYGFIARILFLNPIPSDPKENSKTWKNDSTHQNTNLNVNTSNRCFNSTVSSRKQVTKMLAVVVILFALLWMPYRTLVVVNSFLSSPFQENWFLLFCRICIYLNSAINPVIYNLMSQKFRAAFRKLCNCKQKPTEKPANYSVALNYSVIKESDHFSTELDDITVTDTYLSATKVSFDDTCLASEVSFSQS
Summary of the method: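 Human TRHR in HEK293 cells; inhibition of the intracellular calcium rise triggered by 1 nM TRH was followed by fluorescence over 3 min. Compounds were run at 15 concentrations, three replicates each.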

[16] = qHTS assay to identify small molecule agonists of the progesterone receptor (PR) signaling pathway - cell viability counter screen (AID 1346799; calls by dose curve; also: nearly all actives have a fitted effect of over 45% in size; also: potency is read from the fitted curve at half-maximal effect)
Summary of the method: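 Using the same plates as the PR reporter screen, HEK293T PR-UAS-bla cells received compounds for 16 hr at 37C and were then lysed with CellTiter-Glo; luminescence was read 30 min later at room temperature.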

[17] = qHTS assay to identify small molecule agonists of the estrogen receptor alpha (ER-alpha) signaling pathway in the presence of an antagonist - cell viability counter screen (AID 1259386);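 also: series mostly up to about 92 µM; cells exposed to compounds for 22 h at 37 °C before the viability read; nearly all actives have a fitted effect of over 30% in size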
Summary of the method: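 Steps: 5-day stripped-FBS culture; seed and incubate 24hr; add ICI-182,780 (10.0nM final); pin 15-point compound titration; incubate 22hr at 37C; add CellTiter-Fluor at 21hr; read fluorescence.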

[18] = target: Androgen receptor (Homo sapiens) (UniProt P10275); assay: qHTS assay to identify small molecule agonists of the androgen receptor (AR) signaling pathway in the presence of an antagonist (AID 1259381; calls by dose curve; also: nearly all actives have a fitted effect of over 15% in size)
Chain of Androgen receptor (Homo sapiens) (P10275 whole entry, looked up): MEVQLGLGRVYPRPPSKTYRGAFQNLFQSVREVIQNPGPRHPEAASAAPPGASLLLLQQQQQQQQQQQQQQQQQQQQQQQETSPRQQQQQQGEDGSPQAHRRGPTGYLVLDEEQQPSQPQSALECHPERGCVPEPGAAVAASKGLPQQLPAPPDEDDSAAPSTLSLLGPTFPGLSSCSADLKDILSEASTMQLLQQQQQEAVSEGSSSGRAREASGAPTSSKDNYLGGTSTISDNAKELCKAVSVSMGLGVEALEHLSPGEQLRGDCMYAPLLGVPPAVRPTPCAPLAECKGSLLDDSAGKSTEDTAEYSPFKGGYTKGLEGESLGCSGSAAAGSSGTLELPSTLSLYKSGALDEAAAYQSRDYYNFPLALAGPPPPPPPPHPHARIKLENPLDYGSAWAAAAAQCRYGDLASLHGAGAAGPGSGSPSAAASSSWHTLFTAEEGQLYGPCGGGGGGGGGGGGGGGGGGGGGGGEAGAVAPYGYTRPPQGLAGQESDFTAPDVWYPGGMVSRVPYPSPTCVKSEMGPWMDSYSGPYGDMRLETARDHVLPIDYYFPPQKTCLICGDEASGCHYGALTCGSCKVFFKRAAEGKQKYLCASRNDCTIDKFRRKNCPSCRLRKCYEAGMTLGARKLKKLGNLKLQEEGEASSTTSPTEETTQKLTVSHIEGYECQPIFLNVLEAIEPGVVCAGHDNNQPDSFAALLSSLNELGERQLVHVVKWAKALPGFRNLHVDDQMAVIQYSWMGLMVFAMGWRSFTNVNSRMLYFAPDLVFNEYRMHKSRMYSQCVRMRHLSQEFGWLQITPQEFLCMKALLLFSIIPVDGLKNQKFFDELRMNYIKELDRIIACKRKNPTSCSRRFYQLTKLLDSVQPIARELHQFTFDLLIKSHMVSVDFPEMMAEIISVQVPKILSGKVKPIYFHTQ
Summary of the method: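 AR antagonist background: nilutamide 3.0uM final. Cell line: MDA-kb2, MMTV-driven luciferase, responsive to both AR and GR. Exposure 16hr, 37C, no CO2; ONE-Glo luminescence.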

[19] = target: Estrogen receptor beta (Homo sapiens) (UniProt Q92731); assay: qHTS assay to identify small molecule agonists of the estrogen receptor beta (ER-beta) signaling pathway (AID 1259377; active = well fitted activation curve with a large enough effect in the signal ratio in the repeat runs, not every such curve was filed as active; the % refers to the signal ratio)
Chain of Estrogen receptor beta (Homo sapiens) (Q92731 whole entry, looked up): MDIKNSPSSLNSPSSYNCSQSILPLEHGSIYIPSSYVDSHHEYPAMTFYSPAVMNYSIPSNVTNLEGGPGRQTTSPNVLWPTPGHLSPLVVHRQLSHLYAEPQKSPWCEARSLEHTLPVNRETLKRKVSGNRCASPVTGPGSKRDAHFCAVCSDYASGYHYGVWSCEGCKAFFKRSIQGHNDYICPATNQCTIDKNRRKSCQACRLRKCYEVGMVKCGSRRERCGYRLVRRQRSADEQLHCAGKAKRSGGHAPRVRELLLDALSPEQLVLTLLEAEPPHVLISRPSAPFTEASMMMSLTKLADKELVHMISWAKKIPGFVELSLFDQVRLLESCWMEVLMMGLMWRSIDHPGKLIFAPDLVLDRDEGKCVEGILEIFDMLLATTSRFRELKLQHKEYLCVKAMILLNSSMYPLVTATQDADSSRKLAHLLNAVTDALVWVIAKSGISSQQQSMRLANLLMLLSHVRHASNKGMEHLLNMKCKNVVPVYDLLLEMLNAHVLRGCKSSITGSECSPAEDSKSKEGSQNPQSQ
Summary of the method: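 Screening used GripTite ER-beta-UAS-bla cells held in 2% charcoal-stripped FBS medium. After overnight (16 hr) compound incubation at 37C, beta-lactamase activity was detected with a FRET substrate by fluorescence.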

[20] = target: Estrogen receptor beta (Homo sapiens) (UniProt Q92731); assay: qHTS assay to identify small molecule antagonists of the estrogen receptor beta (ER-beta) signaling pathway (AID 1259378; active = well fitted inhibition curve with a large enough effect in the signal ratio in the repeat runs, not every such curve was filed as active; the % refers to the signal ratio)
Summary of the method: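 ER-beta-UAS-bla HEK293T (GripTite) cells in 2% charcoal-stripped FBS medium were preincubated 6 hr at 37C, dosed with compound, then stimulated with 1 nM E2 (final) for 16 hr; beta-lactamase reporter read by B/G FRET fluorescence after 2 hr substrate loading.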
% is scaled to controls: 0 for no effect and ±100 for the full control effect.

CN(C)CCCSc1ccccc1NC(=O)/C=C/c1ccccc1
inactive: outcome [1] | Potency [2] | Potency [3] | Potency [4] | Potency [5] | Potency [6] | outcome [7] | Potency [8] | Potency [9] | Potency [10] | Potency [11] | Potency [12] | outcome [13] | outcome [14] | outcome [15]

CCCCCCCCCCCCN(CCCCCCCCCCCC)CCCCCCCCCCCC
inactive: outcome [1] | Potency [2] | Potency [3] | Potency [4] | Potency [5] | outcome [7] | Potency [8] | Potency [9] | Potency [11] | Potency [16] | Potency [12] | outcome [14]

C[N+](C)(C)CCCCCC[N+](C)(C)C
inactive: outcome [1] | Potency [2] | Potency [3] | Potency [4] | Potency [5] | Potency [17] | Potency [9] | Potency [10] | Potency [11] | Potency [16] | Potency [12] | outcome [13] | outcome [14] | outcome [15]

O=C(CCCN1CCC(O)(c2cccc(C(F)(F)F)c2)CC1)c1ccc(F)cc1
inactive: outcome [1] | Potency [2] | Potency [3] | outcome [7] | Potency [17] | Potency [9] | Potency [11] | Potency [12] | outcome [13] | outcome [14] | outcome [15]

CCOC(=O)c1c(C)n(C)c2ccc(O)cc12
inactive: outcome [1] | Potency [2] | Potency [18] | Potency [5] | outcome [7] | Potency [8] | Potency [17] | Potency [9] | Potency [11] | Potency [16] | Potency [12] | outcome [13] | outcome [14] | outcome [15]

CC(=O)c1ccccc1O
inactive: outcome [1] | Potency [2] | Potency [3] | Potency [5] | Potency [6] | outcome [7] | Potency [8] | Potency [17] | Potency [9] | Potency [10] | Potency [11] | Potency [16] | Potency [12] | outcome [13] | outcome [14] | outcome [15]

CCC(C)S (configuration not stated)
inactive: activity change [1] -0.25% [at 3.27 µM] | activation [19] 0.578% [at 3.32 µM] | activity, negative = inhibition [20] 9.7% [at 3.27 µM] | activity change, negative = cytotoxicity [3] -0.314% [at 3.27 µM] | activity change, negative = cytotoxicity [4] 4.81% [at 3.32 µM] | activity change, negative = cytotoxicity [5] 6.44% [at 3.27 µM] | cAMP activity change [7] 0.879% [at 3.27 µM] | activity change, negative = inhibition [8] -0.487% [at 3.27 µM] | activity change, negative = cytotoxicity [17] 1.97% [at 3.27 µM] | activation [9] -0.0244% [at 3.27 µM] | activity change, negative = inhibition [10] 8.27% [at 3.27 µM] | activity change, negative = cytotoxicity [11] -5.62% [at 3.27 µM] | activity change, negative = cytotoxicity [16] 1.88% [at 3.27 µM] | viability change, negative = cytotoxic [12] -5.42% [at 2.72 µM] | activity change, negative = cytotoxicity [13] 8.43% [at 2.72 µM] | activation [14] -0.527% [at 2.72 µM] | activity, negative = inhibition [15] -1.08% [at 1.81 µM]

CC1(C)C(O)C(C)(C)C1O (configuration not stated)
inactive: outcome [1] | Potency [2] | Potency [4] | Potency [18] | Potency [5] | Potency [6] | outcome [7] | Potency [8] | Potency [17] | Potency [11] | Potency [16] | Potency [12] | outcome [13] | outcome [14]

C=C[Si](OC(=C)C)(OC(=C)C)OC(=C)C
inactive: outcome [1] | outcome [19] | outcome [20] | Potency [3] | Potency [4] | Potency [5] | Potency [6] | outcome [7] | Potency [8] | Potency [17] | Potency [9] | Potency [10] | Potency [11] | Potency [16] | Potency [12] | outcome [13] | outcome [14] | outcome [15]

COc1ccc2c(c1)CCCC2=O
inactive: outcome [1] | Potency [2] | Potency [4] | Potency [5] | Potency [6] | Potency [17] | Potency [9] | Potency [10] | Potency [11] | Potency [16] | Potency [12] | outcome [13] | outcome [14]

CO[C@]12C[C@@H](COC(=O)c3cncc(Br)c3)CN(C)[C@@H]1Cc1cn(C)c3cccc2c13
inactive: outcome [1] | Potency [2] | Potency [4] | Potency [18] | Potency [5] | outcome [7] | Potency [8] | Potency [17] | Potency [9] | Potency [16] | Potency [12] | outcome [13] | outcome [14] | outcome [15]

O=C(O)c1ccccc1OP(=O)(O)O
inactive: outcome [1] | outcome [19] | outcome [20] | Potency [3] | Potency [4] | Potency [5] | Potency [6] | outcome [7] | Potency [8] | Potency [17] | Potency [9] | Potency [10] | Potency [11] | Potency [12] | outcome [14] | outcome [15]

CC/C=C\CC/C=C/CO
inactive: outcome [1] | Potency [2] | Potency [3] | Potency [4] | Potency [5] | Potency [9] | Potency [11] | Potency [16] | Potency [12] | outcome [14] | outcome [15]

CN(C)CCCN1c2ccccc2CCc2ccc(Cl)cc21
active: Potency [2] 15.4 µM and 11.9 µM | Potency [4] 24.3 µM and 21.1 µM | Potency [5] 24.3 µM and 18.8 µM | Potency [8] 68.6 µM and 29.8 µM | Potency [10] 26.6 µM | Potency [11] 34.4 µM and 29.8 µM | Potency [16] 30.6 µM and 23.7 µM
inactive: outcome [1] | outcome [7] | Potency [9] | Potency [12] | outcome [13] | outcome [14] | outcome [15]

c1cnc(N2CCN(Cc3ccc4c(c3)OCO4)CC2)nc1
inactive: outcome [1] | outcome [19] | outcome [20] | Potency [3] | Potency [4] | Potency [5] | Potency [6] | outcome [7] | Potency [8] | Potency [17] | Potency [9] | Potency [10] | Potency [11] | Potency [16] | Potency [12] | outcome [14] | outcome [15]

CC(C)NC(=O)NC(C)C
inactive: outcome [1] | outcome [19] | outcome [20] | Potency [3] | Potency [4] | Potency [18] | Potency [5] | Potency [6] | outcome [7] | Potency [8] | Potency [9] | Potency [11] | Potency [16] | Potency [12] | outcome [14] | outcome [15]
